# Measured values from PubChem BioAssay (NCATS).
# Results filed as inconclusive are left out. Entries that show only a call come without a potency. Calls of active or inactive are those of the source. Unless noted, calls follow the shape of the dose curve; as a rule, active = well fitted curve in the direction sought with a large enough effect; inconclusive = small, poorly fitted or top-dose-only effect, or another doubt; inactive = no such curve, though single readings can be large; an effect the other way counts as inactive or inconclusive.
# Columns and labels:
# [1] = molecular target: Rap guanine nucleotide exchange factor 3 (Homo sapiens) (UniProt O95398); assay: Confirmatory qHTS for antagonist of cAMP-regulated guanine nucleotide exchange factor 3 (EPAC1) (AID 1645880); also: nearly all actives have a fitted effect of over 55% in size; also: potency is read from the fitted curve at half-maximal effect
# Summary of the method: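 Nucleotide exchange uses 100 nM EPAC1, 250 nM RAP1B-BODIPY-GDP and 50 uM GDP, with compounds in a concentration-titration series. After 5 min at room temperature, fluorescence (480 nm ex/540 nm em) is read every 5 min for 30 min. Data are normalized to control ATA and DMSO.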
# [2] = molecular target: Rap guanine nucleotide exchange factor 3 (Homo sapiens) (UniProt O95398); assay: Confirmatory qHTS for agonist of cAMP-regulated guanine nucleotide exchange factor 3 (EPAC1) (AID 1645881);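 also: EPAC1 catalysed release of BODIPY-GDP from Rap1B seen as fluorescence loss; nearly all actives have a fitted effect of over 75% in size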
# [3] = molecular target: Rap guanine nucleotide exchange factor 4 (Homo sapiens) (UniProt Q8WZA2); assay: Confirmatory qHTS for agonist of cAMP-regulated guanine nucleotide exchange factor 4 (EPAC2) (AID 1645884);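 also: nucleotide exchange releases bodipy-GDP from Rap1 and this lowers its fluorescence; nearly all actives have a fitted effect of over 65% in size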
# [4] = Primary qHTS for inhibitors of nuclear receptor binding SET domain protein 2 (NSD2) in an isogenic RCH-ACV NSD2 p.E1099K mutant (9B) (AID 1645876); also: nearly all actives have a fitted effect of over 70% in size; also: potency is read from the fitted curve at half-maximal effect
# [5] = molecular target: Glutathione peroxidase 1 (Homo sapiens) (UniProt P07203); assay: Primary qHTS Assay for Inhibitors of Recombinant Selenoprotein Glutathione Peroxidase 1 (GPX1) (AID 1845191); also: nearly all actives have a fitted effect of over 65% in size
# Summary of the method: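 Recombinant GPX1 (10 nM final) was preincubated with compound for 30 min at room temperature, then reacted with 1 mM GSH, 0.5 mM CHP, 0.5 mM NADPH and 100 nM glutathione reductase; NADPH fluorescence (340/450 nm) was read at 0 and 15 min.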
# [6] = molecular target: Phospholipid hydroperoxide glutathione peroxidase GPX4 (Homo sapiens) (UniProt P36969); assay: Primary qHTS Assay for Inhibitors of Recombinant Selenoprotein Glutathione Peroxidase 4 (GPX4) (AID 1845192); also: nearly all actives have a fitted effect of over 65% in size; also: potency is read from the fitted curve at half-maximal effect
# Summary of the method: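 GR-coupled readout: 100 nM GR, 1 mM GSH, 0.5 mM NADPH; NADPH fluorescence (ex 340/em 450 nm) read at t=0 and after 15 min RT. GPX4 200 nM, preincubated 30 min with compound; substrate 0.5 mM CHP.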
# [7] = qHTS drug screen for cell cycle checkpoint inhibitors in PARPi-resistant BRCA-mutant ovarian cancer cell lines. (AID 1963452; calls by dose curve); conditions: PEO1/OlaR viability, CellTiter-Glo luminescence, 96 h, stronger effect = lower value
# Summary of the method: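 PEO1, PEO4 and PEO1/OlaR ovarian cancer cells, 600 per well, exposed 96 h at 37C to a dilution series. Viability read by CellTiter-Glo luminescence, normalized to DMSO and empty wells; activity summarized as Z-AUC.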
# [8] = Primary qHTS for inhibitors of nuclear receptor binding SET domain protein 2 (NSD2) in an RCH-ACV wild type WT cells (2C) (AID 1645877); also: nearly all actives have a fitted effect of over 70% in size; also: potency is read from the fitted curve at half-maximal effect
# [9] = NCATS anti-infectives library activity on HEK293 viability as a counter-qHTS vs the C. elegans viability qHTS (AID 1745854);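 also: HEK293 cells exposed to compounds for 24 hr before the viability read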
# Summary of the method: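 Compounds were acoustically plated (several concentrations, 1:5, final up to 41.7 uM), then 1500 HEK293 cells added per well and incubated 24 hr at 37C, 5% CO2. CellTiter-Glo was added and luminescence read after 10 min.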
# [10] = molecular target: Rap guanine nucleotide exchange factor 4 (Homo sapiens) (UniProt Q8WZA2); assay: Confirmatory qHTS for antagonist of cAMP-regulated guanine nucleotide exchange factor 4 (EPAC2) (AID 1645885); also: nearly all actives have a fitted effect of over 25% in size
# [11] = measured here: PEO1 parental Z-AUC
# Sequence of Phospholipid hydroperoxide glutathione peroxidase GPX4 (Homo sapiens) (P36969 whole entry, looked up): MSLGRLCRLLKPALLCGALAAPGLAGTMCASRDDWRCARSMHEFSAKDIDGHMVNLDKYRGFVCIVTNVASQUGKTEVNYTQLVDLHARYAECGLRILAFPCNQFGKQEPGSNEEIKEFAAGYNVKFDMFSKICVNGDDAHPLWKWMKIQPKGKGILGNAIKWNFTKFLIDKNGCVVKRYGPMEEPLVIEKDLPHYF
# Sequence of Rap guanine nucleotide exchange factor 4 (Homo sapiens) (Q8WZA2 whole entry, looked up, the tested form may be a part): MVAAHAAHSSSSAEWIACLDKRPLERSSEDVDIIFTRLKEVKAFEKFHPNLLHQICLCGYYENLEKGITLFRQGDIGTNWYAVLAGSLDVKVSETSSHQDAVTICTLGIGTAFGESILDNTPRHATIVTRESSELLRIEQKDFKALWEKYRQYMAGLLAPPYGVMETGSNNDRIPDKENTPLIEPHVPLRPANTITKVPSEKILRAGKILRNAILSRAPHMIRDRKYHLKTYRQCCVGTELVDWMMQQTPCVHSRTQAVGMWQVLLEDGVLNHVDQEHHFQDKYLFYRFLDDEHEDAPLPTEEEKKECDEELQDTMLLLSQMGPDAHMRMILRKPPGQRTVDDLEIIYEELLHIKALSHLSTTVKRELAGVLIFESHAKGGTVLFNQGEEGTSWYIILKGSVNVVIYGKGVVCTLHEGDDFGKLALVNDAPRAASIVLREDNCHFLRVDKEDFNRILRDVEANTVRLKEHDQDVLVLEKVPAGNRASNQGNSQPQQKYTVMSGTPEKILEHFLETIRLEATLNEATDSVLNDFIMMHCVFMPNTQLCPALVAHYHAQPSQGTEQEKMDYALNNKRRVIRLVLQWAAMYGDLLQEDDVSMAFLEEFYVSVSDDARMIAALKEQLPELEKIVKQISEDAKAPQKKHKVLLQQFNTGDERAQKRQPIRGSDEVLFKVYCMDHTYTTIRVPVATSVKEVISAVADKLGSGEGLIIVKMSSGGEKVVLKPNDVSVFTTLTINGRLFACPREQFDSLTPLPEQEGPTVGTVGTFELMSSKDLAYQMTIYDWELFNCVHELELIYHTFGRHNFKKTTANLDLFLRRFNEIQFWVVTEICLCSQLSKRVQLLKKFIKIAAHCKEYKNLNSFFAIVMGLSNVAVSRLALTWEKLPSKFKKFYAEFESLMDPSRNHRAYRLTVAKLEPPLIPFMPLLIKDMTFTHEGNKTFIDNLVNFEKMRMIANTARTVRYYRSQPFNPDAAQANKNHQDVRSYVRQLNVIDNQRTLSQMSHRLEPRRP
# Sequence of Rap guanine nucleotide exchange factor 3 (Homo sapiens) (O95398 whole entry, looked up): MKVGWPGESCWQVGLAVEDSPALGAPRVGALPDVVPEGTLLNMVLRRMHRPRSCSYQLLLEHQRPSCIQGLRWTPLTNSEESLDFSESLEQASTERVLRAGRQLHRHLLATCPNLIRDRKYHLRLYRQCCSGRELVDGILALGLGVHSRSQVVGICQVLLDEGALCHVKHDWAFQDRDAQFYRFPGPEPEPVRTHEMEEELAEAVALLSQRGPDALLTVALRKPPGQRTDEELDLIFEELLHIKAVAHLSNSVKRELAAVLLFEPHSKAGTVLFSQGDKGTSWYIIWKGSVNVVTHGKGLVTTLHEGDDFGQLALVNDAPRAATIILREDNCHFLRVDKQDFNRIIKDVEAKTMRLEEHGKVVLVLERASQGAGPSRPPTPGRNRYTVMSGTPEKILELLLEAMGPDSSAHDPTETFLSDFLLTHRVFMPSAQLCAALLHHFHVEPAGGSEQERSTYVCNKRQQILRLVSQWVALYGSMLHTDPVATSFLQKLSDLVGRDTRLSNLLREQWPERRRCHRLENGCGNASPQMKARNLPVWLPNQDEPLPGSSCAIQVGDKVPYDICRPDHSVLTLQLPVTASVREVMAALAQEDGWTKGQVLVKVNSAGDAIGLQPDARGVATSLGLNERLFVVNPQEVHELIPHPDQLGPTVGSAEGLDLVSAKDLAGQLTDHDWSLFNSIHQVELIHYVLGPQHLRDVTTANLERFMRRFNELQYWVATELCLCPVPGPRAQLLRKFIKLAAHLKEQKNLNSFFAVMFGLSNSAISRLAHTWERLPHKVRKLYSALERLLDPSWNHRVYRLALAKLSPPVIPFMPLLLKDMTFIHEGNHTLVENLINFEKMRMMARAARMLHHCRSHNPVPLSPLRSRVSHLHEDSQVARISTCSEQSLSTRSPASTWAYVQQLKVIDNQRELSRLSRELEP
# Sequence of Glutathione peroxidase 1 (Homo sapiens) (P07203 whole entry, looked up): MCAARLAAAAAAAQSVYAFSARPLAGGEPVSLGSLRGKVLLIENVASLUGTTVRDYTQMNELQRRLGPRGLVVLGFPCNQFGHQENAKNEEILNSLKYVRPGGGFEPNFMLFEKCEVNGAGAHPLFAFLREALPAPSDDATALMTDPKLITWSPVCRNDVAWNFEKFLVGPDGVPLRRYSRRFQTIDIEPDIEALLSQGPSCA
compound,measurement,setting,value
O=C(CN1Cc2ccccc2OC(c2ccsc2)C1)N1CCN(Cc2ccc3c(c2)OCO3)CC1 (configuration not stated),Potency,[1],inactive
same,Potency,[2],inactive
same,Potency,[3],inactive
Nc1cc(N)cc(N)c1,Potency,[1],28 µM (active)
CC1(C)OCCn2c1nc1c(N3CCOCC3)nc(-c3cnc(N)nc3)nc12,Potency,[4],0.332 µM (active)
same,Potency,[5],inactive
same,Potency,[6],inactive
same,Z-AUC,[7],-0.953 (inactive)
same,Z-AUC,[7]; [11],-0.219
same,Z-AUC,[7]; measured here: PEO4 Z-AUC,-0.151
COc1ccc(SC[C@H](Cc2ccccc2)N2CC[C@@H](C)CCC2=O)cc1,Potency,[1],inactive
Cc1noc(-c2ccc(-c3ccc(C4(C(=O)O)CC4)cc3)cc2)c1NC(=O)O[C@H](C)c1ccccc1,Potency,[4],16.6 µM (active)
same,Potency,[8],16.6 µM (active)
same,Potency,[6],9.04 µM (active)
same,Z-AUC,[7],1.39 (inactive)
same,Z-AUC,[7]; [11],1.53
same,Z-AUC,[7]; measured here: PEO4 Z-AUC,1.53
Cc1c(CN2CCC(Nc3ncnc4sc(CC(F)(F)F)cc34)CC2)ccc2c1cc(C#N)n2Cc1cn[nH]c1,Potency,[8],3.32 µM (active)
same,Potency,[5],inactive
same,Potency,[6],inactive
O=C1CCN(Cc2ccccc2)CCN1[C@H](COc1ccccc1)Cc1ccccc1,Potency,[1],inactive
same,Potency,[2],inactive
C[C@@H]1CC2C3C[C@H](F)C4=CC(=O)C=C[C@]4(C)[C@@]3(F)[C@@H](O)C[C@]2(C)[C@@]1(OC(=O)c1ccco1)C(=O)SCF (some centres not stated),Potency,[8],inactive
same,Potency,[5],inactive
CC(C)(C)S(=O)(=O)c1ccc2nccc(Nc3n[nH]c4ccc(F)cc34)c2c1,Potency,[4],13.2 µM (active)
same,Potency,[5],inactive
same,Z-AUC,[7],-0.44 (inactive)
same,Z-AUC,[7]; [11],-0.407
same,Z-AUC,[7]; measured here: PEO4 Z-AUC,-0.499
O=C(O/N=C1\c2ccccc2-c2nc3ccccc3nc21)c1ccco1,Potency,[4],18.4 µM (active)
same,Potency,[5],inactive
CC/C(=C(/c1ccc(/C=C/C(=O)O)cc1)c1ccc2[nH]ncc2c1)c1ccc(F)cc1Cl,Potency,[8],23.5 µM (active)
same,Potency,[5],inactive
same,Potency,[6],4.04 µM (active)
same,Z-AUC,[7],1.39 (inactive)
same,Z-AUC,[7]; [11],0.628
same,Z-AUC,[7]; measured here: PEO4 Z-AUC,-0.0261
CCCCCCCOc1ccc(CCC(N)(CO)CO)cc1C(F)(F)F,Potency,[4],11.8 µM (active)
same,Potency,[8],10.5 µM (active)
same,Potency,[6],inactive
same,Z-AUC,[7],-0.8 (inactive)
same,Z-AUC,[7]; [11],-1.22
same,Z-AUC,[7]; measured here: PEO4 Z-AUC,-1.35
COc1ccc(Cl)cc1NC(=O)CN(C)Cc1cccs1,Potency,[1],inactive
same,Potency,[2],inactive
CC(=O)C(C(c1ccccc1)c1c[nH]c2ccccc12)[N+](=O)[O-] (configuration not stated),Potency,[1],inactive
same,Potency,[2],inactive
CN(C)c1ccc(/C=C/c2c(Cl)cnc3ccccc23)cc1,Potency,[1],inactive
same,Potency,[2],inactive
O=c1cc(-c2ccccc2)oc2ccc(O)cc12,Potency,[4],18.4 µM (active)
same,Potency,[5],inactive
CNC(=O)CCc1cc(-c2ccc(-c3ccc(C(F)(F)F)cc3)cc2)n(-c2ccc(N3CCNCC3)cc2)n1,Potency,[8],inactive
same,Z-AUC,[7],1.07 (inactive)
same,Z-AUC,[7]; [11],-0.284
same,Z-AUC,[7]; measured here: PEO4 Z-AUC,0.197
C[C@H]1C[C@@H](n2c(Nc3ccc(OC(F)(F)F)cc3)nc3cc(CCC(=O)O)ccc32)CC(C)(C)C1,Potency,[4],inactive
same,Potency,[5],inactive
same,Potency,[6],2.55 µM (active)
COc1ccc2c(c1)[C@@H]1C[C@]1(C(=O)N1[C@@H]3CC[C@H]1CN(C)C3)Cn1c-2c(C2CCCCC2)c2ccc(C(=O)NS(=O)(=O)N(C)C)cc21,Potency,[4],20.6 µM (active)
same,outcome,[9],inactive
CC1COc2ccccc2N1S(=O)(=O)c1cc(Cl)ccc1Cl (configuration not stated),Potency,[1],inactive
same,Potency,[2],inactive
Cc1cc(O[C@@H](CCC(F)(F)F)c2ccc(C(=O)NCCC(=O)O)cc2)cc(C)c1-c1ccc(C(C)(C)C)cc1,Potency,[8],inactive
same,Potency,[5],inactive
same,Z-AUC,[7],0.000666 (inactive)
same,Z-AUC,[7]; [11],0.0877
same,Z-AUC,[7]; measured here: PEO4 Z-AUC,-0.261
CCOC(=O)c1ccc(N(C(=O)c2ccccc2)c2ccccc2)cc1,Potency,[1],inactive
same,Potency,[2],inactive
Cn1cc(C2=C(c3cn(C)c4cc([N+](=O)[O-])ccc34)C(=O)NC2=O)c2ccccc21,Potency,[4],0.525 µM (active)
same,Potency,[8],0.417 µM (active)
same,Z-AUC,[7],-0.69 (inactive)
same,Z-AUC,[7]; [11],-0.95
same,Z-AUC,[7]; measured here: PEO4 Z-AUC,-1.21
COc1ccc(C(=O)c2ccc(OC)cc2OC)cc1,Potency,[1],inactive
same,Potency,[2],inactive
CCN1C(=O)N2Cc3cc(OC)cc(OC)c3[C@@H](C)C=C2C12CCN(Cc1cc(C)cc(C)c1)CC2,Potency,[8],18.6 µM (active)
same,Potency,[5],inactive
same,Potency,[6],inactive
same,Z-AUC,[7],-1 (inactive)
same,Z-AUC,[7]; [11],-1.06
same,Z-AUC,[7]; measured here: PEO4 Z-AUC,-1.16
Cc1ccc(CN2C(=O)CSC2c2ccc(F)cc2)cc1 (configuration not stated),Potency,[1],inactive
same,Potency,[2],inactive
same,Potency,[3],inactive
CCCCN(C(=O)CSc1n[nH]c(-c2ccc(C)cc2)n1)c1c(N)n(CCCC)c(=O)[nH]c1=O,Potency,[1],inactive
same,Potency,[2],inactive
same,Potency,[3],inactive
same,Potency,[10],inactive
Cc1ccc2nccc(/C=C/c3ccc(N(C)C)cc3)c2c1,Potency,[1],inactive
same,Potency,[2],inactive
same,Potency,[3],inactive
